Assay results reported in PubChem BioAssay AID720504 (National Center for Advancing Translational Sciences (NCATS), 2013).
Among all 360,000 compounds or so, about 10,000 (2.8%) were called active. Not shown: some 4% with an inconclusive outcome. The call rests on the fitted dose curve; in most records, active means well fitted inhibition curve with a large enough effect; inconclusive means small, poorly fitted or top-dose-only effect; inactive means flat fitted curve, though single readings scatter. Shown is part of a subset that was picked to be rich in actives.
Further: nearly all actives have a fitted effect of over 65% in size.
On the % scale 0 is the no-effect control and ±100 the full control effect; potency means the concentration at half of the fitted maximal effect.
Wherever max response, negative = inhibition is given: series mostly up to about 57 µM.

These compounds were tested against Serine/threonine-protein kinase PLK1 (Homo sapiens) (UniProt P53350) (assay: qHTS for Inhibitors of PLK1-PDB (polo-like kinase 1 - polo-box domain): Primary Screen). Details: Plk1 PBD binding of FITC phosphopeptide, fluorescence polarization.
Serine/threonine-protein kinase PLK1 (Homo sapiens), sequence (P53350 whole entry, looked up, the tested form may be a part): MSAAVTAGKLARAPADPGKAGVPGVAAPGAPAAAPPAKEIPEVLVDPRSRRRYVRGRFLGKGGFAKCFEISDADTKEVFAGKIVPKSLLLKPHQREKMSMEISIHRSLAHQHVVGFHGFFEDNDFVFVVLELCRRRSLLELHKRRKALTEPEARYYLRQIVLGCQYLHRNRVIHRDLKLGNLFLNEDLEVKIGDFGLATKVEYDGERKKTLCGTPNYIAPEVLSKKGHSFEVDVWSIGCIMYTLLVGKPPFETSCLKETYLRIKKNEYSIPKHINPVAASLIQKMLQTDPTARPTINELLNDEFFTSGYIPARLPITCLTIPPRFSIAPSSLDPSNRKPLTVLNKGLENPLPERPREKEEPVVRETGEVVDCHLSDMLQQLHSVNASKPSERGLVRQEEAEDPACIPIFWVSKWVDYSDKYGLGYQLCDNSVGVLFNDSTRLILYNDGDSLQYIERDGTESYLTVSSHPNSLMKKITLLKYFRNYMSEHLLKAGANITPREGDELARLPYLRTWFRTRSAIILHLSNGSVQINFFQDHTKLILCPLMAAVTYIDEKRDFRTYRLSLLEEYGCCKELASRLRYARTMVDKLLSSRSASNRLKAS
In the case of `COC(=O)C[C@H]1C=C[C@@H](NS(=O)(=O)c2ccc(C)cc2)[C@@H](CO)O1`, the max response, negative = inhibition is reported as 2.12% (inactive).
`O=C1NC[C@@H](CCCCN2CCN(CCc3ccc(O)cc3)C(=O)C2=O)N(CC2CCCCC2)C1=O` was tested, and the max response, negative = inhibition was -8.33% (inactive).
`O=C(NC1CC1)C(Cc1ccccc1)NS(=O)(=O)c1ccccc1F` (stereo not drawn) was tested, and the Potency was 23.8 µM (active).
`CCCC1(C(=O)OCC)NC(c2ccc(N(C)C)cc2)C2C(=O)N(c3ccc4c(c3)OCCO4)C(=O)C21` (stereo not drawn) was tested, and the max response, negative = inhibition was 0.149% (inactive).
With `CCn1c(=S)[nH]c2cc(S(=O)(=O)N3CCOCC3)ccc21` the Potency was 29.9 µM (active).
`O=C(c1ccc(C(F)(F)F)cc1)N1CCC(=O)N([C@H](COCc2ccccc2)Cc2ccccc2)CC1` was tested, and the max response, negative = inhibition was -8.35% (inactive).
In the case of `O=C1OCCOC2CCCc3oc(-c4ccccc4)c1c32` (stereo not drawn), the max response, negative = inhibition is reported as -1.47% (inactive).
`N#CCCN(C(=S)Nc1ccc(Cl)c(Cl)c1)C1CCCCC1` was tested, and the max response, negative = inhibition was -9.12% (inactive).
`CCOc1ncccc1C(=O)Nc1ccc(S(=O)(=O)Nc2nc(C)cc(C)n2)cc1` was tested, and the max response, negative = inhibition was 0.589% (inactive).
`CC1=C(C(=O)N2CCOCC2)CC(CC(=O)NCCN2CCOCC2)C(=O)N1CCC1=CCCCC1` (stereo not drawn) was tested, and the max response, negative = inhibition was 1.89% (inactive).
With `CCN(CC)CCCC(C)n1c2nc(=O)[nH]c(=O)c-2nc2cc(Cl)ccc21` (stereo not drawn) the Potency was 0.752 µM (active).
With `CCC(C)C(CO)NC(=O)/C=C/[C@H]1O[C@@H](n2cnc3c(NC(=O)c4ccccc4)ncnc32)[C@H](O)[C@@H]1O` (stereo partly drawn) the max response, negative = inhibition was -12% (inactive).
In the case of `COc1ccc(OCc2nnc3n2N=C(c2ccccc2)C(CC(=O)O)S3)cc1` (stereo not drawn), the Potency is reported as 1.5 µM (active).
`CCN(CC)S(=O)(=O)c1cccc(NC(=O)c2ccc(S(=O)(=O)N3CCCC3)cc2)c1` was tested, and the max response, negative = inhibition was 2.45% (inactive).
`CCN(CC)C(=O)C1CCCN(Cc2cccc(Cl)c2)C1` (stereo not drawn) was tested, and the max response, negative = inhibition was -16.8% (inactive).
For `COc1ccc(CCNC(=O)CS(=O)(=O)Cc2nc(-c3ccc(C)cc3)oc2C)cc1OC`, the max response, negative = inhibition was -18.7% (inactive).
For `CNc1cc(-c2c(OC)cccc2OC)ncn1`, the max response, negative = inhibition was -6.78% (inactive).
For `O=c1cc(CN2CCCCCCC2)c2c(ccc3ccccc32)o1`, the max response, negative = inhibition was -3.34% (inactive).
For `CC(=O)Nc1c(-c2ccc(C)cc2)nc2ccc(Cl)cn12`, the max response, negative = inhibition was -2.35% (inactive).
In the case of `O=c1cc(CO)oc(C(Nc2cccc(C(F)(F)F)c2)c2ccccn2)c1O` (stereo not drawn), the Potency is reported as 26.7 µM (active).
In the case of `Nc1cccc(-c2cncc(N3CCN(Cc4ccccn4)CC3)n2)c1`, the max response, negative = inhibition is reported as -6.49% (inactive).
For `Cc1cc(NC(=O)CCC(=O)N(CC(=O)NCC2CCCO2)c2ccccc2C)no1` (stereo not drawn), the max response, negative = inhibition was -1.5% (inactive).
For `CN(C)C(=O)c1cccc(-c2cnc3sc(NCc4ccc5c(c4)OCO5)nn23)c1`, the max response, negative = inhibition was -3.28% (inactive).
For `Cc1cc(/C=C2/NC(=O)NC2=O)c(C)n1-c1cccnc1`, the max response, negative = inhibition was 2.71% (inactive).
With `CC1(C)OC(=O)C2=C(CC(c3ccccc3)OC2CCc2ccccc2)O1` (stereo not drawn) the max response, negative = inhibition was -6.04% (inactive).
With `COc1ccc(-c2[nH]ncc2/C=N/NC(=O)c2cc(Br)ccc2O)c(OC)c1` the Potency was 26.7 µM (active).
In the case of `Cc1ccc(S(=O)(=O)N2CC(=O)Nc3ccccc32)cc1C`, the max response, negative = inhibition is reported as -4.98% (inactive).
In the case of `C[C@@H]1CN([C@@H](C)CO)C(=O)c2cc(NS(C)(=O)=O)ccc2O[C@@H](C)CCCCO[C@H]1CN(C)C(=O)Nc1ccc2c(c1)OCO2`, the max response, negative = inhibition is reported as -18.5% (inactive).
`O=C(Nc1ccc(N2CCOCC2)cc1)c1ccc(-c2ccccc2[N+](=O)[O-])o1` was tested, and the max response, negative = inhibition was -4.38% (inactive).
`CCOc1ccc(OCC)c(NC(=O)CN(C)S(=O)(=O)c2cccc3nsnc23)c1` was tested, and the Potency was 29.9 µM (active).
In the case of `CCCn1c(C)cc(C(=O)COC(=O)c2c(C)nn(-c3ccccc3)c2C)c1C`, the max response, negative = inhibition is reported as 0.347% (inactive).
With `CC1(C(=O)NS(=O)(=O)c2ccc(C#N)cc2)CCN1C(=O)c1ccc(C2CCCCC2)cc1` (stereo not drawn) the max response, negative = inhibition was -18.9% (inactive).
With `COc1ccc(Cc2n[nH]c(=S)n2NC(=O)Nc2ccc(C)cc2)cc1` the max response, negative = inhibition was -9.65% (inactive).
For `N#CCSc1ccccc1NC(=O)CN1C(=O)NC(CCc2ccccc2)C1=O` (stereo not drawn), the max response, negative = inhibition was 1.14% (inactive).
For `CC[C@@H](C)[C@H](NC(=O)CCc1c(C)c2cc3c4c(oc3c(C)c2oc1=O)CCCC4)C(=O)O`, the max response, negative = inhibition was -24% (inactive).
With `Cc1ccc(C)c(C(O)c2ncc(-c3cccc4ccccc34)[nH]2)c1` (stereo not drawn) the max response, negative = inhibition was -3.49% (inactive).
`N#Cc1cccc(NC(=O)c2cc(C3CCCCN3C(=O)CCc3ccccc3)on2)c1` (stereo not drawn) was tested, and the max response, negative = inhibition was 4.56% (inactive).
For `COc1ccc(C(=O)Nc2c(Cl)cc(Cl)cc2C(=O)N2CCC(C)CC2)cc1`, the max response, negative = inhibition was -14.4% (inactive).
With `CCOc1ccccc1N1CCN(C(=S)Nc2ccc(S(N)(=O)=O)cc2)CC1` the max response, negative = inhibition was -0.318% (inactive).
With `O=C(COc1ccc(Cl)cc1[N+](=O)[O-])N1CCCCC1` the max response, negative = inhibition was -4.72% (inactive).
`CN(C)c1ccc(/C=N/NC(=O)C(O)c2ccc(Br)cc2)cc1` (stereo not drawn) was tested, and the max response, negative = inhibition was -14.9% (inactive).
With `CCOC(=O)c1c(-n2cnnn2)sc(C)c1C` the Potency was 26.7 µM (active).
`C[C@H]1CN([C@@H](C)CO)C(=O)c2cc(Br)cnc2O[C@H]1CN(C)S(=O)(=O)c1cccs1` was tested, and the max response, negative = inhibition was -9.15% (inactive).
With `COc1ccc(OC)c(Nc2nc(-c3ccc(O)c(O)c3)cs2)c1` the Potency was 29.9 µM (active).
With `CC1=NN(C(N)=S)C(=O)C1N=Nc1cc(Cl)ccc1Cl` (stereo not drawn) the Potency was 26.7 µM (active).
In the case of `O=C(c1ccco1)N1CCN(C(=O)C2CC(c3ccc(Cl)c(Cl)c3)=NO2)CC1` (stereo not drawn), the max response, negative = inhibition is reported as -17% (inactive).
With `CCCCCCn1c(=O)n2n(c1=O)C[C@]1(OC(=O)NCc3ccc(OC)c(OC)c3)CN(S(=O)(=O)c3ccc(C)cc3)C[C@]1(O)C2` the max response, negative = inhibition was -2.55% (inactive).
`CC(C(=O)NC1CCCC1)N(c1ccc(Oc2ccccc2)cc1)S(C)(=O)=O` (stereo not drawn) was tested, and the max response, negative = inhibition was -1.83% (inactive).
In the case of `CN(C)C1CN(Cc2cn(Cc3ccccc3)nn2)S(=O)(=O)C1` (stereo not drawn), the max response, negative = inhibition is reported as -9.56% (inactive).
In the case of `CCS(=O)(=O)c1cc([N+](=O)[O-])c(Sc2ccccc2N)s1`, the Potency is reported as 23.8 µM (active).
In the case of `CCOC(=O)c1cnn2c(SC)ncnc12`, the max response, negative = inhibition is reported as -4.05% (inactive).
`CCOC(=O)c1ccc(NC(=O)C2CC(=O)N(c3ccc4c(c3)OCCO4)C2)cc1` (stereo not drawn) was tested, and the max response, negative = inhibition was -3.19% (inactive).
For `CC(Sc1nnnn1C)C(=O)NC(=O)NC1CCCCC1` (stereo not drawn), the max response, negative = inhibition was -1.5% (inactive).
For `Cc1ccc(F)c(S(=O)(=O)NC(=O)C2(C)CCN2C(=O)CCc2cccs2)c1` (stereo not drawn), the max response, negative = inhibition was -3.35% (inactive).
For `Cc1ccn(CC(=O)NC2CCCN(Cc3ccccc3F)C2)n1` (stereo not drawn), the max response, negative = inhibition was -1.67% (inactive).
In the case of `O=C(c1cccc(F)c1)N1CCN(c2ccc([N+](=O)[O-])c(N3CCCCC3)c2)CC1`, the max response, negative = inhibition is reported as -8.34% (inactive).
In the case of `COc1ccc(-c2csc(C(O)c3cccc(Cl)c3)n2)cn1` (stereo not drawn), the max response, negative = inhibition is reported as -6.07% (inactive).
For `O=C(CSc1n[nH]c(-c2cccnc2)n1)Nc1ccnc2ccccc12`, the max response, negative = inhibition was -8.72% (inactive).
With `COc1ccc(NC(=O)c2cc(=O)[nH]c3ccccc23)cc1S(=O)(=O)N1CCOCC1` the max response, negative = inhibition was -1.4% (inactive).
For `CCCCC[C@@H]1C=C(C(=O)OCC)[C@H](c2ccccc2)N1S(=O)(=O)c1ccc(C)cc1`, the max response, negative = inhibition was -0.281% (inactive).
In the case of `COc1ccc(S(=O)(=O)N2CCCCC2)cc1C(=O)NC1CCS(=O)(=O)C1` (stereo not drawn), the max response, negative = inhibition is reported as 5.08% (inactive).
In the case of `CSc1ccccc1C(=O)Nc1cccc(C(C)=O)c1`, the Potency is reported as 23.8 µM (active).
In the case of `O=C(NCc1ccc(F)cc1)c1cc(C2CCCCN2C(=O)c2ccccn2)on1` (stereo not drawn), the max response, negative = inhibition is reported as -4.01% (inactive).
In the case of `CCOC(=O)N1CCN(C(c2ccnc3ccccc23)c2nnnn2-c2c(C)cccc2C)CC1` (stereo not drawn), the max response, negative = inhibition is reported as 6.16% (inactive).
In the case of `O=C(CSc1nc2ccccc2o1)N1CCN(c2ccccc2)CC1`, the max response, negative = inhibition is reported as -6.93% (inactive).
In the case of `COc1ccc(-c2cc(C(=O)N3CCN(Cc4ccc5c(c4)OCO5)CC3)on2)cc1OC`, the Potency is reported as 5.97 µM (active).
For `CC(=O)N1c2ccc(S(=O)(=O)N(C)CC(=O)N(C)Cc3ccccc3)cc2CC1C` (stereo not drawn), the max response, negative = inhibition was 5.96% (inactive).
For `CSc1nccc(NC(=O)c2ccc(C(C)(C)C)cc2)n1`, the max response, negative = inhibition was -8.27% (inactive).
For `Cn1c(=O)c(C(=O)Nc2ncccn2)c(O)c2ccccc21`, the Potency was 8.44 µM (active).
With `CC1(Oc2ccccc2-c2ccno2)CCN(Cc2ccc(-c3ccccc3)o2)C1` (stereo not drawn) the max response, negative = inhibition was -2.77% (inactive).
With `NC(Cc1ccccc1)c1csc(Nc2cc(Oc3ccccc3)ncn2)n1` (stereo not drawn) the max response, negative = inhibition was -8.4% (inactive).
In the case of `CCc1nc2ccc(C(=O)Nc3cccc(OC)c3)cn2c1N(CCC(C)C)CCN(C)C`, the max response, negative = inhibition is reported as 0.24% (inactive).
In the case of `CC1(C)CC(=O)C=C(c2ccc(COC(=O)c3cc(F)cc(F)c3)cc2)C1=O`, the max response, negative = inhibition is reported as -3.92% (inactive).
In the case of `CCCc1nc2ccccc2n1C(C)C(=O)NC(C)(C)C` (stereo not drawn), the max response, negative = inhibition is reported as -5.55% (inactive).
In the case of `CCc1nc2ccc(C(=O)N3CCC(O)(Cc4ccccc4)CC3)cn2c1N(C)C(=O)Cc1ccccc1`, the max response, negative = inhibition is reported as -2.01% (inactive).
`COC(=O)CNC(=O)c1ccc(OC2CCN(C(=O)C3CC3)CC2)cc1` was tested, and the max response, negative = inhibition was -1.29% (inactive).
For `Cc1cc(N2C(=O)C(O)=C(C(=O)c3ccc(C)o3)C2c2ccc(OCc3ccccc3)cc2)no1` (stereo not drawn), the Potency was 21.2 µM (active).
For `O=c1[nH]c(SCc2cccc(F)c2)nc2ccccc12`, the max response, negative = inhibition was -13.9% (inactive).
In the case of `C#CCNC(=O)C[C@@H]1C[C@@]2(C(=O)OCC)CCCC=C2N(Cc2ccco2)C1=O`, the max response, negative = inhibition is reported as -6.05% (inactive).
With `CC1CCN(c2oc(-c3ccccc3F)nc2C#N)CC1` the max response, negative = inhibition was 1.03% (inactive).
`O=C(O)c1ccccc1NC(=S)NC(NC(=O)c1ccccc1[N+](=O)[O-])C(Cl)(Cl)Cl` (stereo not drawn) was tested, and the Potency was 26.7 µM (active).
With `CC(=O)c1c(C)[nH]c(=S)c(C#N)c1-c1ccc(F)cc1` the max response, negative = inhibition was -8.58% (inactive).
With `CCOCCC(=O)Nc1ccc2c(c1)c(=O)n(C)n2-c1ccc2ccccc2c1` the max response, negative = inhibition was -3.07% (inactive).
`CCN1C(=O)C(CC(=O)Nc2cc(C)ccc2C)SC1=Nc1ccc(S(N)(=O)=O)cc1` (stereo not drawn) was tested, and the max response, negative = inhibition was -2.89% (inactive).
`COc1ccc(/C=C2\SC(=S)N(CCC(=O)N3CCOCC3)C2=O)cc1OC` was tested, and the max response, negative = inhibition was -7.23% (inactive).
With `O=C(COc1ccccc1)Nc1ccc(F)cc1` the max response, negative = inhibition was -17.9% (inactive).
In the case of `O=C1CCCCC1Sc1ccc(Cl)cc1[N+](=O)[O-]` (stereo not drawn), the Potency is reported as 4.74 µM (active).
`O=C(NCCS(=O)(=O)N1CCN(c2ccccc2F)CC1)c1ccc(Br)o1` was tested, and the Potency was 15 µM (active).
